Data: the supplement of paper PMC6135742
Counter-ions that a name gives are not always drawn. ± gives the standard deviation of the averaged measurements. Whole data set: some 2,600 compounds, median “MBP+ mature oligodendrocyte number relative to DMSO vehicle control” near -0.34, cut for the highest 2% near 13. Only a selection was taken, and the highest values are over-represented in it overall.

Tested on: jimpy (Plp1 jimpy) mouse iPSC-derived oligodendrocyte progenitor cells
Assay: MBP+ mature oligodendrocyte number relative to DMSO vehicle control (SDs above negative control mean); higher = more surviving jimpy oligodendrocytes (rescue)
Settings: 10 µM; 3 days
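Further: 10 µM single dose with 3-day oligodendrocyte differentiation.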

Row | SMILES | MBP+ mature oligodendrocyte number
1 | NC(N)=NCc1cccc(I)c1 [m-Iodobenzylguanidine hemisulfate] | 16.6
2 | CCN(CC)CCn1c(=O)c(Cc2ccc(OC)cc2)nc2ccccc21 [Caroverine hydrochloride] | -0.211
3 | Cc1ccc(S(=O)(=O)OCC(=O)Nc2ccc(C(=O)O)c(O)c2)cc1 | 2.29
4 | CC[n+]1c(/C=C/C=C2/N(C)c3ccccc3C2(C)C)sc2ccccc21 | < -4.47
5 | Cc1cc(C(=O)NOCCO)c(Nc2ccc(I)cc2F)n(C)c1=O | -0.892
6 | NCCNS(=O)(=O)c1cccc2c(Cl)cccc12 [A3 hydrochloride] | -2.82
7 | Cc1nnc(C(=O)NC(C)(C)c2nc(C(=O)NCc3ccc(F)cc3)c(O)c(=O)n2C)o1 [Raltegravir (MK-0518)] | 55.9
8 | Cn1c(N2CCCCS2(=O)=O)nc(C(=O)NCc2ccc(F)cc2)c(O)c1=O | < -6.7
9 | O=C(O)c1ccccc1Nc1cccc(C(F)(F)F)c1 [Flufenamic acid] | 1.25
10 | O=C(Nc1cccc(C(F)(F)F)c1)Nc1cc(S(=O)(=O)NC2CC2)ccc1-c1ccsc1 | 18.2
11 | COc1cc(OC)cc(-c2cc3cnc(N)nc3nc2NC(=O)NC(C)(C)C)c1 | -2.43
12 | CC[C@H](NC(=O)c1c(C)c(-c2ccccc2)nc2ccccc12)c1ccccc1 | -1.61
13 | O=C1NC(=O)/C(=C\c2ccc3nccnc3c2)S1 | -0.833
14 | FC(F)(F)c1ccccc1-n1ccnc1 [1-[2-(Trifluoromethyl)phenyl]imidazole] | -0.176
15 | Clc1ccccc1C(c1ccccc1)(c1ccccc1)n1ccnc1 [Clotrimazole] | 15.7 ± 1.2
16 | O=C(NCCO)c1cccc(-c2cc(Nc3ccc(OC(F)(F)F)cc3)ncn2)c1 | -0.394
17 | CC(=O)[C@H]1CC[C@H]2[C@@H]3CC=C4C[C@@H](OS(=O)(=O)O)CC[C@]4(C)[C@H]3CC[C@]12C [Pregnenolone sulfate sodium] | 0.467
18 | O=C1NC(=O)C(=Cc2ccc(-c3ccc(F)cc3)o2)S1 (stereo in doubt) | 0.66
19 | Clc1ccc(C(c2ccc(Cl)cc2)[n+]2ccn(CC(OCc3ccc(Cl)cc3Cl)c3ccc(Cl)cc3Cl)c2)cc1 (stereo not drawn) [Calmidazolium chloride] | < -3.34

Row | SMILES | MBP+ mature oligodendrocyte number
20 | CC(C)OC(=O)C(C(=O)OC(C)C)=C1SC=CS1 [Malotilate] | 19
21 | CCN(C(=O)c1c(O)c2c(Cl)cccc2n(C)c1=O)c1ccccc1 [Laquinimod] | 1.45
22 | O=C(O)[C@H](CC(=O)N1C[C@H]2CCCC[C@H]2C1)Cc1ccccc1 [Mitiglinide calcium] | -1.54
23 | COc1ccccc1N1CCN(CCN(C(=O)c2ccc(F)cc2)c2ccccn2)CC1 [p-MPPF dihydrochloride] | 6.54
24 | CNCc1ccc(C)c(NC(=O)c2ccc(Nc3nc(-c4ccccc4)c4ccccc4n3)cc2)c1 | < -6.35
25 | Cc1ccc(NC(=O)c2cccc(N(C)C)c2)cc1NC(=O)c1ccc(O)cc1 | 14.6
26 | Cc1ccc(C(=O)Nc2ccc(S(=O)(=O)O)c3cc(S(=O)(=O)O)cc(S(=O)(=O)O)c23)cc1NC(=O)c1cccc(NC(=O)Nc2cccc(C(=O)Nc3cc(C(=O)Nc4ccc(S(=O)(=O)O)c5cc(S(=O)(=O)O)cc(S(=O)(=O)O)c45)ccc3C)c2)c1 [Suramin sodium salt] | -1.35
27 | C[C@]12CC[C@@H]3c4ccc(O)cc4CC[C@H]3[C@@H]1CCC2=O [Estrone] | 21.6 ± 26
28 | C[C@]12CC[C@@H]3c4ccc(O)cc4CC[C@H]3[C@@H]1CC[C@@H]2O [beta-Estradiol] | 3.17
29 | C[C@]12CC[C@@H]3c4ccc(O)cc4CC[C@H]3[C@@H]1C[C@@H](O)[C@@H]2O [Estriol] | -0.78
30 | C[C@]12CC[C@@H]3c4ccc(O)cc4CC[C@H]3[C@@H]1CC[C@@H]2O [Estradiol] | 5.47
31 | Nc1nc2ccc(Cl)cc2n2c(-c3ccccc3)nnc12 | 0.304
32 | Oc1c2ccccc2c2c3c(cccc13)N=N2 | -2.59 ± 1.1
33 | CCCCCCCCCCCCCCCC(=O)OC[C@H](O)[C@H]1OC(=O)C(O)=C1O [L-Ascorbyl 6-palmitate] | -1.84
34 | N[C@@H](Cc1cc(I)c(Oc2cc(I)c(O)c(I)c2)c(I)c1)C(=O)O [L-Thyroxine] | -1.06
35 | c1ccc(-c2ccc(C(c3ccccc3)n3ccnc3)cc2)cc1 (stereo not drawn) [Bifonazole] | 52.3
36 | N#Cc1ccc(C(c2ccc(C#N)cc2)n2cncn2)cc1 [Letrozole] | 3.69
37 | CC(N)(Cc1ccc(O)cc1)C(=O)O (racemic) [DL-alpha-Methyl-p-tyrosine] | 1.37
38 | O=C(/C=C/c1ccc(O)cc1)CC(=O)/C=C/c1ccc(O)cc1 [Bisdemethoxycurcumin] | 0.659
